The subject of the experiment is Plasmodium falciparum Sir2 (PF13_0152, Sir2A). Kind of experiment: pfSir2 binders on small-molecule microarrays, primary screen, biochemical, small-molecule microarray, 635 nm fluorescence (AID 1098).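 Note: score merges spot fluorescence intensity with its signal-to-noise ratio.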 Conditions: small-molecule microarray binding, fluorescence 635 nm; higher = more signal.
Turning to `C=C1C(=O)C=C2CN(C(=O)c3ccccc3)[C@@](Cc3ccc(OC)cc3)(C(=O)OC)[C@@H]12`, the composite z-score stood at 1.14.

As for `COC(=O)[C@@]1(Cc2ccc(F)cc2)[C@H]2c3cc(C(=O)N(C)C)n(C)c3C[C@H]2CN1C(=O)c1ccccc1`, the composite z-score was 0.0911.

For `COCCCNC(=O)[C@@]1(CCS(=O)(=O)c2ccccc2)COC(c2ccc(OCCCO)cc2)=N1`, the composite z-score worked out at 1.37.

With `CO[C@H]1O[C@H](CO)[C@@H](OC(=O)Nc2ccc3c(c2)OCO3)[C@H](OC(=O)Nc2ccccc2-c2ccccc2)[C@H]1OC(=O)Nc1ccccc1-c1ccccc1`, the composite z-score was 0.977.

Turning to `NC(=O)N1C(=O)C2C(C1=O)C1C=C(CCCO)C2C(C2CC2)N1Cc1sc2ccccc2c1Cl` (stereo unspecified), the composite z-score stood at 0.903.

`C=CC[C@@]1(C(=O)OC)N=C(c2ccc(OCCCO)cc2)O[C@@H]1c1ccccc1N=[N+]=[N-]` returned a composite z-score of 1.5.

`C=CCC(OC(C)=O)[C@@H]1[C@@H](N(Cc2ccc(-c3ccccc3)cc2)C(=O)c2cccc3ccccc23)c2cc(OCCCO)ccc2N1C(=O)Cc1ccc(OC)cc1` (stereo partly specified) registered a composite z-score of 0.057.

With `CCOc1cc(C(O)C2C=CC3C(=O)N(c4ccccc4)C(=O)C3N2Nc2ccccc2F)ccc1O` (stereo unspecified), the composite z-score was 1.53.

Regarding `C=CCC(OC(C)=O)[C@@H]1[C@@H](N(Cc2cc3ccccc3o2)C(=O)c2cccc3ccccc23)c2cc(OCCCO)ccc2N1C(=O)c1ccc2ccccc2n1` (stereo partly specified), the composite z-score is -0.408.

`COc1ccc(C(O)C2C=CC3C(=O)N(C)C(=O)C3N2N(c2ccccc2)c2ccccc2)cc1` (stereo unspecified) had a composite z-score of 1.59.

For `O=C1O[C@@H](c2ccccc2)[C@@H](c2ccccc2)N2[C@@H](c3ccc(OCCO)cc3)[C@]3(C(=O)Nc4ccc(C#CC5(O)CCCCCC5)cc43)[C@@H](C(=O)Nc3nc4ccccc4s3)[C@H]12`, the composite z-score was found to be 0.943.

Source of the values: PubChem BioAssay.
